Sampled rows, rich in hits. Any-hit rate of the full collection: about 3.6%.
NFkB transloc pot: enhances IL-1B driven NFkB nuclear translocation | 0.3% of 94,000 active | activation, % at 2 µM | HUVEC IL-1B NFkB p65 nuclear translocation imaging;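 active = activation above 40%, about the mean plus 3 SD, also judged a hit on visual image review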;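 also: percent activation is computed from the nuclear over cytoplasmic p65 intensity ratio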
ERa SRC1 inh: ER-alpha (human) coactivator binding inhibition. TR-FRET ER-alpha LBD / SRC-1 peptide, estradiol-bound. AID 629. P03372. inhibition, % at 25.6 µM. 1.7% of 86,000 active; in the data active = inhibition above about 50%
IL1B cytotox: HUVEC cytotoxicity counter-screen, IL-1B stimulated; HUVEC cell count loss, Hoechst imaging; cell count reduction, % at 2 µM; 0.41% of 94,000 active; AID 845;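 active = cell count reduction more than 3 SD above the screen-wide mean, cut at about 70% in these data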
NFkB transloc inh: blocks IL-1B driven NFkB nuclear translocation in HUVEC cells; inhibition, % at 2 µM; HUVEC IL-1B NFkB p65 nuclear translocation imaging; 0.43% of 94,000 active;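 active = inhibition above about 30% together with a positive call from visual inspection of the well image, limit read from the data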;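 also: nuclear over cytoplasmic p65 intensity ratio measured by imaging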
ERa SRC1 pot: enhances coactivator binding to human estrogen receptor alpha; P03372; TR-FRET ERalpha-LBD/SRC-Cy5 coactivator binding, 2 h; 100 = basal binding, no effect; coactivator binding (% of control), % at 25.6 µM; 1.3% of 86,000 active; AID 639; in the data active = activity above about 200%;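 also: binding measured in presence of low estradiol as agonist stimulus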
ERb coact inh: ER-beta (human) coactivator binding inhibition; AID 633; Q92731; inhibition, % at 25.6 µM; TR-FRET ER-beta LBD / SRC1-Cy5 peptide binding; receptor agonist-loaded with 1 µM estradiol; 1.3% of 86,000 active;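 active = compounds whose percent inhibition of the receptor-coactivator binding signal exceeds about 50% in the single-dose screen, limit read from the data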
Target sequence (Q92731 whole entry, looked up, the tested form may be a part): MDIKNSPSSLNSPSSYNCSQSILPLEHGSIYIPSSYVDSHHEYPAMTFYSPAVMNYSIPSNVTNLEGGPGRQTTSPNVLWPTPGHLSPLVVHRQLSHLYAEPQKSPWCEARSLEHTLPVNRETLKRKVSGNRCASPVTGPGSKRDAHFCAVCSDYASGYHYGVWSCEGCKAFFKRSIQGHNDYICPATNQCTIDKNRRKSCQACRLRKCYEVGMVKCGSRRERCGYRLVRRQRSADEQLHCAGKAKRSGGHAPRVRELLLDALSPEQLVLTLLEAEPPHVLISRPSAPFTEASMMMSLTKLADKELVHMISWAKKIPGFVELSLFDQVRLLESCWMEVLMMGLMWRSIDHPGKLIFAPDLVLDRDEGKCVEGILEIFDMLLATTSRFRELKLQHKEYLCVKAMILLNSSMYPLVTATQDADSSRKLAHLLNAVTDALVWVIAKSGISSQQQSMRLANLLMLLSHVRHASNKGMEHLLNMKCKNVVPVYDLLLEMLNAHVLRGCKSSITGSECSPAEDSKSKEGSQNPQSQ
Of the large screens only hits and unclear results are named; the others gave an inactive call; [ ] = another dose, or the depositor's remark.

Cn1nc(-c2ccc(C(=O)N3CCN(c4ccccc4)CC3)cc2)c2ccccc2c1=O	IL1B cytotox 90, NFkB transloc inh 99
Cc1ccc2oc(=O)c3cnn(CC(=O)N4CCN(c5ccccc5)CC4)c3c2c1	none
COCCCn1c(SCC(=O)Nc2cccc(C(=O)OC)c2)nnc1-c1ccncc1	none
O=C(Nc1ccc(Cn2cccn2)cc1)c1ccc(COc2cccc(Br)c2)cc1	NFkB transloc pot 57 (no result: ERa SRC1 inh, ERa SRC1 pot, ERb coact inh)
Cc1ccc2[nH]c(=S)cc(C)c2c1	ERb coact inh 60[fluorescence artefact?]
COC(=O)c1ccc(CSc2nnc(NC(=O)c3cc4c(s3)CCCC4)s2)cc1	ERa SRC1 pot 235
CC1=C(C(=O)N2CCOCC2)C(c2ccccc2F)C2=C(CCCC2=O)N1 (stereo unspecified)	none
Cc1oc(-c2ccc(Cl)cc2)cc1-c1nn2c(-c3ccco3)nnc2s1	none (no result: NFkB transloc pot, IL1B cytotox, NFkB transloc inh)
CCC(=O)Nc1cccc(NC(=O)CSc2nnc(C3CC3)n2C)c1	ERa SRC1 pot 204
Cc1ccc(S(=O)(=O)c2c(N)n(Cc3ccco3)c3nc4ccccc4nc23)cc1C	ERa SRC1 pot 220.5
Cc1ccc(-n2nnnc2SCC(=O)Nc2ccc3c(c2)COC3=O)cc1C	ERa SRC1 inh 72.9
COc1ccc(C)cc1NC(=O)CN(C)S(=O)(=O)c1cnc[nH]1	none
COc1ccc(-c2cn3ccc4ccccc4c3n2)cc1	NFkB transloc pot 40.4
O=S(=O)(NCCc1csc(-c2cccnc2)n1)c1ccc(Cl)s1	ERa SRC1 inh 82.8
CCOC(=O)c1cc2c(c(CSc3nc4ccccc4c(=O)n3Cc3ccco3)c1)OCOC2	ERa SRC1 pot 337
CC1CCC(C(=O)NC(C(=O)NCc2cccnc2)C(C)C)CC1 (stereo unspecified)	none
COc1ccc(/C=C(\NC(=O)c2ccccc2)C(=O)N/N=C/c2ccncc2)cc1	none (no result: ERa SRC1 inh, ERa SRC1 pot, ERb coact inh)
COCCCn1c2nc3ccccc3nc2c2c(=O)n(Cc3cccs3)cnc21	none
CCn1c(C(=O)N2CCCC(C(=O)NCCc3ccc(C)cc3)C2)cc2sccc21 (stereo unspecified)	none
COc1ccc(Cc2nc3ccc(S(=O)(=O)N4CCOCC4)cc3[nH]2)cc1	ERa SRC1 inh 60
COc1cc(C(=O)Nc2ccc3c(c2)C(=O)N(CCC(=O)O)C3=O)cc(OC)c1OC	none
COc1cc(/C=c2\s/c(=C(/C#N)C(=O)N3CCCC3)n(-c3ccccc3)c2=O)ccc1O	ERa SRC1 inh 59.5
COCCCn1c2nc3ccccc3nc2c2c(=O)n(Cc3ccc(Cl)cc3)cnc21	NFkB transloc pot inconclusive, ERa SRC1 inh 56[fluorescence artefact?]
Cc1cc(C)cc(NC(=O)C2CCCN(c3nccc(C)n3)C2)c1 (stereo unspecified)	none
O=C(NC1CCCCC1)NC1(C(=O)NCCCN2CCOCC2)CCCCC1	none
C=CCn1c(SCC(=O)Nc2sccc2C(N)=O)nc2ccc(Cl)cc2c1=O	ERa SRC1 inh 64[fluorescence artefact?]
O=C(c1cc2sccc2n1Cc1ccccc1)N1CCc2ccccc21	ERa SRC1 pot 509.5
O=C(CCCCCn1c(=S)[nH]c2cc3c(cc2c1=O)OCO3)N1CCN(Cc2ccccc2)CC1	none
CCCCOC(=O)Nc1ccc(C)c(Cl)c1	IL1B cytotox 90.7
CCOC(=O)Cc1csc(NC(=O)CCCCCN2C(=O)c3cccc4cccc(c34)C2=O)n1	ERa SRC1 inh 69[fluorescence artefact?], ERb coact inh 58[fluorescence artefact?]
COc1ccccc1NC(=O)C1=C(C)NC(SCC(=O)c2ccc(C)cc2)=C(C#N)C1c1ccco1 (stereo unspecified)	ERa SRC1 pot 203
O=C(Nc1ccc2oc(-c3cccc(F)c3)nc2c1)c1ccccc1F	ERa SRC1 pot 223[fluorescence artefact?]
Cc1ccc(NS(=O)(=O)c2ccc3c(c2)oc(=O)n3C)cc1F	ERa SRC1 pot 221.2
Cc1noc(C)c1S(=O)(=O)N(CC(=O)N1CCCCCC1)c1ccc(C(C)C)cc1	none
Cc1cc(NC(=O)CN2CCN(Cc3ccccc3)CC2)nc2c1c(=O)oc1ccccc12	none (no result: NFkB transloc pot, IL1B cytotox, NFkB transloc inh)
N#CCCCSC1=C(C#N)C(c2ccccc2Cl)CC(=O)N1 (stereo unspecified)	none (no result: NFkB transloc pot, IL1B cytotox, NFkB transloc inh)
O=c1cc(-c2ccccc2Cl)c2c([nH]1)CCC2	ERb coact inh 56.7[fluorescence artefact?] (no result: NFkB transloc pot, IL1B cytotox, NFkB transloc inh)
COn1c(SC2CCCCC2)nc2ccccc2c1=O	none
CCOC(=O)Cc1cc(=O)n2[nH]c(C)c(-c3ccccc3)c2n1	none
N#CC(C(=O)Nc1ccc(Cl)cc1)=C1Nc2ccccc2N1	ERa SRC1 inh 53.7
Cc1c(C(=O)OCc2ccccc2)[nH]c2c1C(=O)CC(c1ccco1)C2 (stereo unspecified)	ERa SRC1 inh 55.1, ERb coact inh 56.4 (no result: NFkB transloc pot, IL1B cytotox, NFkB transloc inh)
O=C(COC(=O)c1cc(S(=O)(=O)N2CCc3ccccc3C2)ccc1Cl)NCc1ccco1	none
CC1(C)Cc2nc3sc4c(N(CCO)CCO)ncnc4c3cc2CO1	none (no result: ERa SRC1 inh, ERa SRC1 pot, ERb coact inh)
O=C(COC(=O)c1cc(-c2ccc(Cl)s2)nc2ccccc12)NCc1ccco1	none
